# This is one part of a sample in which the strongest signals are shown more often than they occur.
# Columns and labels:
# Assay in all cases: glycan array binding signal (z-score within array); higher = stronger binding
# Conditions in all cases: glycan notation: IUPAC condensed, linker removed
# [1] = biological target: GalNAc(a1-3)GalNAc(a1-3)Gal(a1-4)Gal(b1-4)GlcNAc
# In short: (§1)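 Columns mapping to the same glycan were averaged after glycan names were converted to IUPAC-condensed notation. The data come from 3228 arrays in the Consortium for Functional Glycomics database, limited to those with an available protein sequence. Binding is reported as a within-array Z-score averaged across arrays of one protein sequence and across linkers.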
# [2] = biological target: GalNAc3S(b1-4)GlcNAc
# In short: as §1
# [3] = biological target: GalNAc4S6S(b1-4)GlcNAc
# In short: as §1
# [4] = biological target: GlcNAc(b1-2)[GlcNAc(b1-6)]Man(a1-6)[GlcNAc(b1-2)Man(a1-3)]Man(b1-4)GlcNAc(b1-4)[Fuc(a1-6)]GlcNAc
# In short: as §1
# [5] = biological target: GlcNAc(b1-3)Gal(b1-3)GalNAc
# In short: as §1
# [6] = biological target: GlcNAc(b1-3)Gal(b1-4)GlcNAc(b1-2)Man(a1-3)[GlcNAc(b1-3)Gal(b1-4)GlcNAc(b1-2)Man(a1-6)]Man(b1-4)GlcNAc(b1-4)GlcNAc
# In short: as §1
# [7] = biological target: GlcNAc(b1-3)Gal(b1-4)GlcNAc(b1-3)Gal(b1-4)GlcNAc(b1-2)Man(a1-3)[GlcNAc(b1-3)Gal(b1-4)GlcNAc(b1-3)Gal(b1-4)GlcNAc(b1-2)Man(a1-6)]Man(b1-4)GlcNAc(b1-4)GlcNAc
# In short: as §1
# [8] = biological target: GlcNAc(b1-3)Gal(b1-4)GlcNAc(b1-3)Gal(b1-4)GlcNAc(b1-2)[GlcNAc(b1-3)Gal(b1-4)GlcNAc(b1-3)Gal(b1-4)GlcNAc(b1-6)]Man(a1-6)[GlcNAc(b1-3)Gal(b1-4)GlcNAc(b1-3)Gal(b1-4)GlcNAc(b1-2)Man(a1-3)]Man(b1-4)GlcNAc(b1-4)[Fuc(a1-6)]GlcNAc
# In short: as §1
# [9] = biological target: GlcNAc(b1-4)GlcNAc(b1-4)GlcNAc
# In short: as §1
# [10] = biological target: GlcNAc6S(b1-3)Gal(b1-4)GlcNAc
# In short: as §1
# [11] = biological target: Man(a1-2)Man(a1-3)[Man(a1-6)]Man(a1-6)[Man(a1-2)Man(a1-3)]Man(b1-4)GlcNAc(b1-4)GlcNAc
# In short: as §1
# [12] = biological target: Man(a1-2)Man(a1-6)[Man(a1-3)]Man(a1-6)[Man(a1-2)Man(a1-2)Man(a1-3)]Man(b1-4)GlcNAc(b1-4)GlcNAc
# In short: as §1
# [13] = biological target: Neu5Ac(a2-3)Gal(b1-3)[GlcNAc(b1-6)]GalNAc
# In short: as §1
# [14] = biological target: Neu5Ac(a2-3)Gal(b1-4)GlcNAc(b1-2)Man
# In short: as §1
# [15] = biological target: Neu5Ac(a2-3)Gal(b1-4)GlcNAc(b1-2)[Neu5Ac(a2-3)Gal(b1-4)GlcNAc(b1-6)]Man(a1-6)[Neu5Ac(a2-3)Gal(b1-4)GlcNAc(b1-2)Man(a1-3)]Man(b1-4)GlcNAc(b1-4)GlcNAc
# In short: as §1
# [16] = biological target: Neu5Ac(a2-3)Gal(b1-4)GlcNAc(b1-3)Gal(b1-4)GlcNAc(b1-3)Gal(b1-4)GlcNAc
# In short: as §1
# [17] = biological target: Neu5Ac(a2-3)[GalNAc(b1-4)]Gal(b1-4)GlcNAc(b1-3)GalNAc
# In short: as §1
# [18] = biological target: Neu5Ac(a2-6)Gal(b1-4)GlcNAc(b1-2)Man
# In short: as §1
# [19] = biological target: Neu5Ac(a2-6)Gal(b1-4)GlcNAc(b1-3)Gal(b1-3)GlcNAc
# In short: as §1
# [20] = biological target: Neu5Ac(a2-8)Neu5Ac(a2-3)[Gal(b1-3)GalNAc(b1-4)]Gal(b1-4)Glc
# In short: as §1
# [21] = biological target: Neu5Ac(a2-8)Neu5Ac(a2-3)[GalNAc(b1-4)]Gal(b1-4)Glc
# In short: as §1
# [22] = biological target: Neu5Ac(a2-8)Neu5Ac(a2-8)Neu5Ac(a2-3)[GalNAc(b1-4)]Gal(b1-4)Glc
# In short: as §1
# [23] = biological target: Neu5Gc(a2-3)Gal(b1-3)[Fuc(a1-4)]GlcNAc
# In short: as §1
# [24] = biological target: Neu5Gc(a2-3)Gal(b1-4)Glc
# In short: as §1
# [25] = biological target: Neu5Gc(a2-6)Gal(b1-4)GlcNAc
# In short: as §1
binder,measurement,setting,value
Pbx2 (Cryptococcus neoformans) (protein) AVSPLPSSTELVFYSQKRRRRRICSTATGSLSTPDPTRMTSDPYKRVGMRFSSVPRLLITFLSLLLLVSAAPPCVRFADYDSINQMFIDGGPGTKVLLCPNRLYRLSGPIIFTAADQEIATYGYPTGSERAVLRVEGRNTATAIQGDCRRCARVSVKNLVVDGNRKKLGRMRDFQLATGLVVLGGNEGQSIQNSWIKNPRGFTAIHIREGDKLQCSGARVEKNEIGPVGEEYDPEKDGDDPEMSPLGRPLADGVSIACRDSFIRDNTFRDNTDAAIVVYCSPGTLIHANHIFAQSLSAMAGILMVDSTPFNGDYTGTVVRSNIIDAVSRTIRVGIGIGPTVWSDDTETILTGGSVIGNGLKGRYMGYGIAAAGLKQWTIKDNWDEAKHEGRKSARCFDEPVNPDPIGLLYNRPTMEDCTVQSGFADHDFQYLVCIDGLYDKTNPPKHDPAPLAHDPSPTNAQEDNTVQQDGGDSKSKSIEQPREASDIEAEPSVEKMFSTGSEMMDDVLEHSHQRMHEVIDHLSRRIDILGAASAGKGSGDSKISEVLDPAMSSHLEKLQRKIEHLEFSLRSQIETAIQLRSAIQGWDQEMALVTDWEYDILLDVRHKLELSSYPHDQPLDPRLMRGQSYLNNEAVLVDDHSHPSLEGENLRAMSDRARLNANEEA,glycan array binding signal (z-score),[1],0.168
same,glycan array binding signal (z-score),[2],-0.522
same,glycan array binding signal (z-score),[3],6.54
same,glycan array binding signal (z-score),[4],-0.377
same,glycan array binding signal (z-score),[5],-0.436
same,glycan array binding signal (z-score),[6],-0.424
same,glycan array binding signal (z-score),[7],3.17
same,glycan array binding signal (z-score),[8],1.33
same,glycan array binding signal (z-score),[9],-0.147
same,glycan array binding signal (z-score),[10],-0.104
same,glycan array binding signal (z-score),[11],-0.065
same,glycan array binding signal (z-score),[12],0.275
same,glycan array binding signal (z-score),[13],-0.075
same,glycan array binding signal (z-score),[14],4.34
same,glycan array binding signal (z-score),[15],0.027
same,glycan array binding signal (z-score),[16],-0.461
same,glycan array binding signal (z-score),[17],-0.206
same,glycan array binding signal (z-score),[18],0.729
same,glycan array binding signal (z-score),[19],-0.368
same,glycan array binding signal (z-score),[20],0.256
same,glycan array binding signal (z-score),[21],-0.131
same,glycan array binding signal (z-score),[22],0.212
same,glycan array binding signal (z-score),[23],-0.266
same,glycan array binding signal (z-score),[24],-0.241
same,glycan array binding signal (z-score),[25],-0.317
